Screening data deposited in PubChem by several laboratories.
Shown are actives, neighbours in structure and some others; about 3.8% of the full set was active somewhere.
ADAM17 inh: inhibitors of human ADAM17; P78536; recombinant ADAM17, EDANS/DABCYL FRET peptide cleavage; inhibition, % at 6.95 µM; actives 0.83% (n = 370,000); AID 720648;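 active = inhibition above the mean of compounds lying between control limits plus 3 SD, set per campaign, cut at about 8.5% in these data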;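 also: 0% = DMSO-only wells as the low control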
Ecoli rRNA inh: selective bacterial rRNA inhibition in E. coli; E. coli WT GFP vs humanized-ribosome RFP mutants, fluorescence, 24 h; stronger effect = lower value; DMSO median 0, no signal -100; GFP signal change (wild-type ribosome), % (test concentration not listed); actives 1.6% (n = 350,000);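 active = significant combined selectivity score with lowered wild-type GFP, culture density cut under 30%, mutant RFP and density less affected; inactive = any of these conditions unmet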
FGF22 binding-1: binders of recombinant human FGF22 by thermal shift | Q9HCT0 | SYPRO orange fluorescence; percent of sucrose octasulfate shift, DMSO zero | activity (Tm shift, normalised), % at 9.99 µM | actives 1.5% (n = 340,000) | AID 651658;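 active = mean Tm shift, scaled 0 neutral to 100 positive control, at about 1.3% or above, every replicate too, limit read from the data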
Target sequence (Q9HCT0 whole entry, looked up): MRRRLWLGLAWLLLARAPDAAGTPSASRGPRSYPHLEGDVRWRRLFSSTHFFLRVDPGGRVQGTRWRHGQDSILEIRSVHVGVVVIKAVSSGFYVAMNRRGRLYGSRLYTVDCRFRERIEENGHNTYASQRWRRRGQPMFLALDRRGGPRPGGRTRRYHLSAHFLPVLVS
proKLK7 act: activators of human kallikrein-7 zymogen | activation, % at 7 µM | AID 652039 | purified proKLK7, EDANS-DABCYL substrate fluorescence; 100% is mature enzyme control, 0% vehicle | P49862 | actives 0.9% (n = 370,000);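 active = activation above the mean of all tested compounds plus 3 SD, computed per campaign excluding outliers beyond control limits, cut at about 13% in these data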
Target sequence (P49862 whole entry, looked up): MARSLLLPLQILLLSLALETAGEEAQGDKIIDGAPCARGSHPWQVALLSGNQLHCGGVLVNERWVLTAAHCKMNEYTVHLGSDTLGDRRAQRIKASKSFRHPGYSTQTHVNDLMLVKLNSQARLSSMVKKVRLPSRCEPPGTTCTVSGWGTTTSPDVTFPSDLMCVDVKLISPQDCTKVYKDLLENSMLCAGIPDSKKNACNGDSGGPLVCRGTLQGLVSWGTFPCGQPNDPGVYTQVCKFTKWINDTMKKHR
ADAM10 inh: inhibits human ADAM10; AID 720582; recombinant ADAM10, EDANS/DABCYL FRET peptide cleavage, 3 h; actives 0.62% (n = 370,000); inhibition, % at 7 µM; O14672;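 active = inhibition above a per-campaign cutoff equal to the mean of compounds falling between control-based bounds plus 3 SD, cut at about 20% in these data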;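 also: 0% = DMSO wells while the 100% control is not disclosed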
FGF22 binding-2: binds human FGF22 shifting its melting temperature; shares compounds with FGF22 binding-1; recombinant FGF22 thermal shift, SYPRO orange fluorescence; thermal shift activity, °C (ΔTm) at 38 µM; actives 2% (n = 1,000); AID 720646;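 active = fitted rise in melting shift crosses a set limit at or below the top valid dose tested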
TSA no protein: counter-screen for FGF22 binders: compound-only thermal shift, no protein; actives 2% (n = 1,000); compound-only SYPRO orange thermal shift counter-screen; AC50, µM (doses to about 38 µM); shares compounds with FGF22 binding-1;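 active = rising signal whose fitted curve reaches the 0.54 level within the top valid dose, showing a melting point, actives reach about 13 µM in these data; inactive = the rest, including activity in the opposite direction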; also: value is where the raw curve crosses a fixed level and not half-maximal
Numbers without * were called inactive; i = inactive; . = no result given; [ ] = remark or other dose.

SMILES | ADAM17 inh | Ecoli rRNA inh | FGF22 binding-1 | proKLK7 act | ADAM10 inh | others
O=C(COc1ccc(F)cc1)Nc1nc(-c2ccccn2)cs1 | -1 | -52 | 0 | 0 | -4
COc1ccc(/C=N/NC(=O)c2ccc(NS(=O)(=O)c3cccs3)cc2)cc1 | 2 | -3 | 1.7* | 0 | 4 | FGF22 binding-2=-0.093;TSA no protein=i
CO[C@H]1CN(C)C(=O)c2cc(NS(=O)(=O)c3ccc(C)cc3)ccc2OC[C@@H](C)N(C(=O)NC(C)C)C[C@@H]1C | . | -1 | 1.2* | . | . | FGF22 binding-2=-0.021;TSA no protein=i
COc1ccc(NC(=O)CCCN2C(=O)CN(C)C2=O)c(OC)c1 | 0 | . | 15* | 0 | 1 | TSA no protein=i
Cc1ccc(NC(=O)c2sc3ncn(CC(=O)N4CCN(c5ccccn5)CC4)c(=O)c3c2C)cc1F | 1 | 2 | 1.4* | 0 | 10 | FGF22 binding-2=0.091;TSA no protein=i
COc1cc2c(c(OC)c1OC)-c1c(cc3c(c1OC)OCO3)[C@@H](OC(C)=O)[C@H](C)[C@H](C)C2 | 0 | -42* | 0 | 1 | -1
CCCNC(=O)N1CC(=O)N2[C@H](C1)[C@@H](c1ccc(-c3cccc(C)c3)cc1)[C@@H]2CO | . | 2 | 6.9* | . | . | FGF22 binding-2=0.22;TSA no protein=i
COc1ccc(S(=O)(=O)NC(C)C(=O)Nc2ccccc2F)cc1 (stereo unspecified) | 0 | . | . | 1 | -2
NC(=O)c1ccccc1NC(=O)CSc1nc2ccccc2c(=O)[nH]1 | -1 | -5 | 0 | 0 | -1
CCCCC[C@@H](C)N1C[C@H](COCc2ccccc2)Oc2cc(N3CCC[C@H]3CO)ccc2S1(=O)=O | -1 | 5 | 0 | 0 | -2
Cc1ccc(NC(=O)CN2C(=O)NC(Cc3c[nH]c4ccccc34)C2=O)cc1 (stereo unspecified) | -2 | -1 | 1.7* | -1 | 3 | FGF22 binding-2=-0.52;TSA no protein=i
COCC(=O)N1[C@H](CO)[C@H](c2ccccc2)C12CN(C(=O)c1ccccc1)C2 | . | 2 | 1.3* | . | . | FGF22 binding-2=-0.03[42 µM];TSA no protein=i
O=C(NN=Cc1ccc(O)cc1)C(=O)NN=Cc1ccc(O)cc1 | 4 | 1 | 0 | 1 | -3
COc1ccc(NC(C)=O)cc1S(=O)(=O)N1CCn2cccc2C1C (stereo unspecified) | -2 | 15 | 0 | 0 | -14
CCCN(C)C[C@@H]1OCCCC[C@H](C)Oc2ccc(NC(=O)Nc3ccc(C(F)(F)F)cc3)cc2C(=O)N([C@@H](C)CO)C[C@@H]1C | . | -3 | -1 | . | .
CNC[C@H]1Oc2ccccc2C(=O)N(C)C[C@H]1C | . | -1 | . | . | .
CNC[C@@H]1OCCCC[C@H](C)Oc2ccc(NC(=O)CCC(F)(F)F)cc2C(=O)N([C@H](C)CO)C[C@H]1C | . | 10 | 0 | . | .
COCC(=O)N1[C@H](CO)[C@@H](c2ccccc2)C12CN(C(=O)NC1CCCCC1)C2 | . | 1 | 0 | . | .
CC(=NNC(=O)c1ccncc1)c1ccc(O)cc1O | -4 | -16 | 0 | -1 | -9
NS(=O)(=O)c1ccc(NC(=O)Nc2cccc(Cl)c2)cc1 | 1 | -19 | 2.2* | 0 | 1 | FGF22 binding-2=-0.043;TSA no protein=i
COc1cccc(NC(=O)CN(C)C(=O)c2cn(-c3ccccc3)nc2-c2cccs2)c1 | 6 | -10 | 2.1* | 1 | 14 | FGF22 binding-2=0.63;TSA no protein=i
C=CCC[C@H](Cc1ccc(F)cc1)C(=O)OC[C@H]1CCCN1C(=O)[C@@H](CC=C)CC(=O)NCCO | -4 | -20 | 0 | 1 | -16
COc1ccc(OC)c(NC(=O)NNC(=O)CCCOc2ccc(Cl)cc2C)c1 | 6 | -58 | 1.7* | 0 | 17 | FGF22 binding-2=0.028;TSA no protein=i
COC(=O)C1=CN(Cc2ccc(OC)c(OC)c2)C=C(C(=O)OC)C1c1ccccc1F | i | -3 | 0 | -37 | i
C[C@@H]1CN([C@H](C)CO)C(=O)c2cc(NC(=O)Nc3ccc(C(F)(F)F)cc3)ccc2O[C@@H]1CN(C)Cc1ccc(C(=O)O)cc1 | . | 2 | 1.4* | . | . | FGF22 binding-2=-0.1[42 µM];TSA no protein=i
SMILES | ADAM17 inh | Ecoli rRNA inh | FGF22 binding-1 | proKLK7 act | ADAM10 inh | others
CN(Cc1ccccn1)Cc1nc(Cc2ccccc2Cl)no1 | -5 | 5 | 0 | 0 | 1
CCC(=O)N1[C@H](C(=O)Nc2ccccc2)[C@@H](CO)[C@@H]2Cn3c(ccc(C4=CCCC4)c3=O)[C@@H]21 | . | 3 | 0 | . | .
Cc1cccc(-c2ccc([C@H]3[C@@H](CO)N4C(=O)CN(C(=O)c5cnccn5)C[C@@H]34)cc2)c1 | . | 2 | . | . | .
Cc1nn(CCOc2ccccc2Cl)c(C)c1[N+](=O)[O-] | 2 | 4 | 1.7* | 0 | -11 | FGF22 binding-2=-0.008;TSA no protein=i
C[C@@H]1CCCCO[C@@H](CN(C)S(C)(=O)=O)[C@@H](C)CN([C@@H](C)CO)C(=O)c2cc(NS(C)(=O)=O)ccc2O1 | . | -1 | 0 | . | .
Nc1c(N(CCO)C(=O)COc2ccc(Cl)cc2)c(=O)[nH]c(=O)n1Cc1ccccc1 | 0 | -1 | 1.8* | 0 | -2 | FGF22 binding-2=0.053;TSA no protein=i
CN(c1ccccc1)S(=O)(=O)c1cccc(NC(=O)c2ccc3ncsc3c2)c1 | 4 | -32 | 1.4* | 0 | 13 | FGF22 binding-2=-0.047;TSA no protein=i
CC(C)CC(=O)Nc1ccc(C(=O)CN2C(=O)NC3(CCOc4ccccc43)C2=O)cc1 (stereo unspecified) | 0 | -3 | 1.9* | 0 | 9 | FGF22 binding-2=-0.16;TSA no protein=i
O=C(COc1ccc(Cl)cc1)NCc1nnc(SCC(=O)N2CCCCC2)o1 | -2 | . | . | 0 | 5
CNC[C@H]1Oc2ccc(NC(=O)Cc3cn(C)c4ccccc34)cc2C(=O)N([C@H](C)CO)C[C@H]1C | . | 5 | 3.7* | . | . | TSA no protein=i
C[C@@H]1CN([C@H](C)CO)C(=O)Cc2cc(NS(=O)(=O)c3ccc(Cl)cc3)ccc2O[C@@H]1CN(C)Cc1ccc(Cl)c(Cl)c1 | . | 5 | 0 | . | .
C[C@@H]1CN([C@@H](C)CO)C(=O)c2cc(NC(=O)Nc3ccc(C(F)(F)F)cc3)ccc2O[C@@H]1CN(C)Cc1ccc(C(=O)O)cc1 | . | 5 | 2.5* | . | . | FGF22 binding-2=0.03;TSA no protein=i
Cc1noc2ncnc(Oc3ccccc3Cl)c12 | 0 | -6 | 43* | 0 | 3
COC(=O)COc1ccc2c(c1)O/C(=C\c1ccco1)C2=O | -16 | 12 | 0 | 7 | -16
O=C(c1ccc(CSc2nc3ccncc3[nH]2)cc1)N1CCCCCC1 | -4 | -9 | 0 | 0 | 2
Cc1ccc(C(=O)Nc2nc(=O)n(C(=O)C3CC3)s2)cc1 | 2 | 5 | 1.3* | 0 | 3 | FGF22 binding-2=-0.088;TSA no protein=i
O=C(C[C@H]1CC[C@H]2[C@@H](COC[C@H](O)CN2Cc2nccs2)O1)NCc1ccccc1F | . | -1 | 1.6* | . | . | FGF22 binding-2=0.099[42 µM];TSA no protein=i
O=C1C(Cl)=C(NS(=O)(=O)c2ccc([N+](=O)[O-])cc2)C(=O)c2ccccc21 | 1 | -1 | 1.9* | 0 | 7 | FGF22 binding-2=0.13;TSA no protein=i
